The values below come from PubChem BioAssay.

Values without a mark were called inactive. For some assays here: Entries with a potency or affinity are not part of this list. Active and inactive are the calls of the source. Unless noted, no rule for the calls is given here.

Assay [1] is described as follows: antimalarial activity against Dd2 strain (AID 2302;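 active = growth inhibition above 50% at the single 2 µM test dose, taken to imply half-maximal potency below 2 µM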;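 also: 0% = DMSO untreated growth and 100% = chloroquine plus artemisinin killed control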). Conditions: P. falciparum Dd2 in RBCs, LDH growth readout, 72 h; at 2 µM; stronger effect = higher value.
Assay [2] is described as follows: human hepatoma cell viability loss – ATP luminescence, cytotoxicity control for P. falciparum antimalarial project, primary screen (AID 2303;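 active = inhibition above 50%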;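 also: 0% = DMSO wells and 100% = digitonin-killed cells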). As to conditions: HepG2 viability, 24-48 h, at 10 µM, stronger effect = higher value.
The target of assay [3] is L-lactate dehydrogenase (Plasmodium falciparum (isolate CDC / Honduras)) (UniProt Q27743). Nature of the assay: PfLDH activity inhibition – cell lysate, 3D7 strain, counter-screen for P. falciparum growth inhibition project (AID 2304).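 Also: 0% = vehicle and 100% = reference inhibitor.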 Conditions: P. falciparum 3D7 crude extract, LDH APAD/NBT absorbance; at 2 µM; stronger effect = higher value. A general note: Counterscreens check selectivity or assay interference.

Assay [4] can be described thus: inhibition of 3D7 malaria parasite growth – strain 3D7 (AID 2306).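 Also: 0% = DMSO wells and 100% = chloroquine plus artemisinin control wells.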 As to conditions: P. falciparum 3D7 erythrocytic growth, LDH absorbance, 72 h; at 2 µM; stronger effect = higher value.
In assay [5] the target is Calcium-dependent protein kinase 1 (Plasmodium falciparum (isolate 3D7)) (UniProt P62344). The assay is described as follows: PfCDPK1 kinase inhibitors, biochemical, TCAMS library (AID 1159585; cut-off not given, nearly all actives have IC50 up to about 0.98 µM;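 also: inhibitors leave more ATP so luminescence rises with inhibition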). Conditions: recombinant PfCDPK1, Kinase-Glo ATP depletion luminescence.
For assay [6], the target named is Plasmodium falciparum protein kinase 6 (PK6, PF3D7_1337100) (UniProt Q8IDW1). The assay is described as follows: PfPK6 kinase inhibitors, biochemical, TCAMS library (AID 1159586). Conditions: recombinant PfPK6, Kinase-Glo ATP depletion luminescence. In general terms: Kinase-Glo reads ATP consumption through a luciferase reaction.
The target in assay [7] is Protein kinase 7 (PK7), Plasmodium falciparum 3D7 (PF3D7_0213400) (UniProt Q7YTF7). The assay is described as follows: inhibition of Plasmodium PK7 catalytic activity – biochemical, TCAMS antimalarial set, Kinase-Glo luminescence (AID 1159587). Conditions: recombinant PfPK7, Kinase-Glo ATP depletion luminescence.
The target in assay [8] is Calcium-dependent protein kinase 4 (Plasmodium falciparum (isolate 3D7)) (UniProt Q8IBS5). The assay is described as follows: PfCDPK4 kinase inhibitors, biochemical, TCAMS library (AID 1159588; cut-off not given, nearly all actives have IC50 up to about 0.91 µM). Conditions: recombinant PfCDPK4, Kinase-Glo ATP depletion luminescence.

In general, inhibition refers to the relative decrease from the control value, in per cent.

Protein kinase 7 (PK7), Plasmodium falciparum 3D7 (PF3D7_0213400), sequence (Q7YTF7 1-343): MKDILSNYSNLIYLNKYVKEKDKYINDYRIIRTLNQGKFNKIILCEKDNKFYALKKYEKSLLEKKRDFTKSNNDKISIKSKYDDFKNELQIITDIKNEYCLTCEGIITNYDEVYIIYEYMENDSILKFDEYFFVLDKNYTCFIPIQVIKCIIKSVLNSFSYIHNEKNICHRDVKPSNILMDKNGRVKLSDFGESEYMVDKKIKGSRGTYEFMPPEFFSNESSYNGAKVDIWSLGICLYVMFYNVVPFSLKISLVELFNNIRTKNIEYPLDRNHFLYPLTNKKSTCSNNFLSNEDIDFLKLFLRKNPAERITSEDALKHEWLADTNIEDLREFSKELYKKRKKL
Plasmodium falciparum protein kinase 6 (PK6, PF3D7_1337100), sequence (Q8IDW1 1-305): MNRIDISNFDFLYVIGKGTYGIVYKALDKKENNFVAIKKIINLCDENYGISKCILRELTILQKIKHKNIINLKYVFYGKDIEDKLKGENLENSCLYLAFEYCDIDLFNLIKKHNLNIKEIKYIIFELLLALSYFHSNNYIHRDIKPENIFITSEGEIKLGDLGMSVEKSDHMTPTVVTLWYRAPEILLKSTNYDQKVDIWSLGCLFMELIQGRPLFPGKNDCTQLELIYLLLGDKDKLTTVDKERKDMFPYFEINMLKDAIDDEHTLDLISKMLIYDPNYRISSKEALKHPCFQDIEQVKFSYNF
Calcium-dependent protein kinase 1 (Plasmodium falciparum (isolate 3D7)), sequence (P62344 whole entry, looked up): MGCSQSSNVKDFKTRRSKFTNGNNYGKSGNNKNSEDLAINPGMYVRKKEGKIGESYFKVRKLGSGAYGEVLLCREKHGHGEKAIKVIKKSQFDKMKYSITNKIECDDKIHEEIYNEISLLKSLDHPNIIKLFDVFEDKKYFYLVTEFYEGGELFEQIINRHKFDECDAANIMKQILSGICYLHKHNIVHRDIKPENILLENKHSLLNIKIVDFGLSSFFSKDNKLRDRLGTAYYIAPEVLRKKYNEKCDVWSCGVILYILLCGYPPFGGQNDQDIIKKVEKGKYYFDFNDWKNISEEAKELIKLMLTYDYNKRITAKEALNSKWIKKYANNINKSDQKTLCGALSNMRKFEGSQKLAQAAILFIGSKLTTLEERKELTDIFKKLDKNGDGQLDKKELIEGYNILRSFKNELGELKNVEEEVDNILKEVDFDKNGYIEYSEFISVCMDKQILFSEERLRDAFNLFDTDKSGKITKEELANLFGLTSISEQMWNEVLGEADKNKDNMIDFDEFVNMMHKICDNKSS
Calcium-dependent protein kinase 4 (Plasmodium falciparum (isolate 3D7)), sequence (Q8IBS5 whole entry, looked up): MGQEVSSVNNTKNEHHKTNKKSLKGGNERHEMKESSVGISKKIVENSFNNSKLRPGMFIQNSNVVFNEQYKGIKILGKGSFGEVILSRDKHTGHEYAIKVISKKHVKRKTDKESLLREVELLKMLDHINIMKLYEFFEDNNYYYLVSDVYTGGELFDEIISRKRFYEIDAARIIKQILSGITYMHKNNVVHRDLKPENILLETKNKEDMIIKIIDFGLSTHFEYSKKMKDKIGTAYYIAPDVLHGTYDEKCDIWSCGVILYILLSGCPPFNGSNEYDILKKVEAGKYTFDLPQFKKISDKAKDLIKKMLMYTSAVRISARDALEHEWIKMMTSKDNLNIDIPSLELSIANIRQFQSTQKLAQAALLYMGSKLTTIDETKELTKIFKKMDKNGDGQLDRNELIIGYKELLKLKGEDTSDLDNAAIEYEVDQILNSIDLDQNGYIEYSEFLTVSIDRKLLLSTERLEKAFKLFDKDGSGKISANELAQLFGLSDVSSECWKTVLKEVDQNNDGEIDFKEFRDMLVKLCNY
L-lactate dehydrogenase (Plasmodium falciparum (isolate CDC / Honduras)), sequence (Q27743 whole entry, looked up): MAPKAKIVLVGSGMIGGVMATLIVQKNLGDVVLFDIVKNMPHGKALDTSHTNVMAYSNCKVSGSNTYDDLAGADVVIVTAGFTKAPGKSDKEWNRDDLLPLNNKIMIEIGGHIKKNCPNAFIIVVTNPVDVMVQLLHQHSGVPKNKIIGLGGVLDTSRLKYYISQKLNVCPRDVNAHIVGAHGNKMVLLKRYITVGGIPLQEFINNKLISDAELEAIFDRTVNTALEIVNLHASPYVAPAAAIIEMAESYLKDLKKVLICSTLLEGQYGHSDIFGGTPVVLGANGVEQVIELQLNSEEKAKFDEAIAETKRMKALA

Regarding `CSc1nc2nc(C)c(Cc3cccc(C(F)(F)F)c3)c(C)n2n1`, the growth inhibition in assay [1] was 95% (active); in assay [4], 98% (active). For the same compound, the inhibition in assay [2] was 4%; in assay [3], 2%. Moreover, the result in assay [5], in assay [6], in assay [7] and in assay [8] was inactive.
As for `Cc1nc2sccn2c1C(=O)NCCc1ccccc1Cl`, the growth inhibition in assay [1] is 1%; in assay [4], 96% (active). The inhibition in assay [2] is 6%; in assay [3], 3%. Also, the result in assay [5], in assay [6], in assay [7] and in assay [8] was inactive.
With `Oc1ccc(CCNc2nc(NCc3ccccc3Oc3ccc(C(F)(F)F)cc3)nc(N3CCNCC3)n2)cc1`, the growth inhibition in assay [1] was 2%; in assay [4], 86% (active). For the same compound, the inhibition in assay [2] is 26%; in assay [3], 0%. Also, the outcome in assay [5], in assay [6], in assay [7] and in assay [8] was inactive.
On to `O=C(CC(=O)C(F)(F)F)c1ccc2c(c1)OCO2`, for which the growth inhibition in assay [1] is 0%; in assay [4] it was 96% (active). Further, the inhibition in assay [2] is 44%; in assay [3], 0%. Also, the outcome in assay [5], in assay [6], in assay [7] and in assay [8] was inactive.
`COc1ccc(CC(=O)NC(CCCN2CCC3(CC2)OCc2ccccc23)c2ccc(Cl)c(Cl)c2)cc1` (configuration not stated): the growth inhibition was 53% (active) in assay [1] and 83% (active) in assay [4]. The inhibition in assay [2] is 40%; in assay [3], 5%. For the same compound, the outcome in assay [5], in assay [6], in assay [7] and in assay [8] was inactive.
In the case of `COc1ccc(Cl)cc1N1CCN(CCCNC(=O)c2ccc(-c3nc4cc(Cl)c(C)cc4[nH]3)c(F)c2)CC1`, the growth inhibition was 91% (active) in assay [1] and 99% (active) in assay [4]. Moreover, the inhibition in assay [2] was -1%; in assay [3] it was -6%. For the same compound, the result in assay [5], in assay [6], in assay [7] and in assay [8] was inactive.
In the case of `Cc1cc(C(=O)Nc2ccc3c(c2)CCN3C2CCN(Cc3cccc4cc[nH]c34)C2)no1` (configuration not stated), the values for the growth inhibition in assay [1] and in assay [4] were 96% (active) and 97% (active), respectively. The values for the inhibition in assay [2] and in assay [3] were -1% and 1%, respectively. In addition, the result in assay [5], in assay [6], in assay [7] and in assay [8] was inactive.
Take `Cc1cc(N2CCCCC2)nc2ccc(NC(=O)c3cncc(Br)c3)cc12`: the growth inhibition in assay [1] was 86% (active); in assay [4], 101% (active). Further, the inhibition in assay [2] was -3%; in assay [3], 0%. In addition, the result in assay [5], in assay [6], in assay [7] and in assay [8] was inactive.
Consider `CN1CCN(CC(=O)Nc2cccc(-c3cccc(-c4nc5ccccc5[nH]4)c3)c2)CC1`, for which the growth inhibition in assay [1] is 27%; in assay [4] it was 90% (active). The inhibition in assay [2] is 11%; in assay [3], 3%. For the same compound, the result in assay [5], in assay [6], in assay [7] and in assay [8] was inactive.
For the compound `CC(C)C(=O)n1ncc2c3c(N)nc(N)nc3ccc21`, the growth inhibition in assay [1] is 3%; in assay [4], 87% (active). Moreover, the inhibition was 0% in assay [2] and -5% in assay [3]. The result in assay [5], in assay [6], in assay [7] and in assay [8] was inactive.
Consider `CC1(C)N=C(NC(=O)c2ccc([N+](=O)[O-])cc2)N=C(N)N1OCc1ccc2ccccc2c1`, for which the growth inhibition in assay [1] was 78% (active); in assay [4], 95% (active). Moreover, the inhibition is 64% (active) in assay [2] and -8% in assay [3]. The result in assay [5], in assay [6], in assay [7] and in assay [8] was inactive.
With `CCCCCCN1CCC(NCc2ccc(Cl)cc2)CC1`, the growth inhibition in assay [1] was 9%; in assay [4] it was 98% (active). Further, the inhibition in assay [2] was 19%; in assay [3] it was -7%. Also, the result in assay [5], in assay [6], in assay [7] and in assay [8] was inactive.
Turning to `COc1cc2c(cc1C(F)(F)F)N(C(=O)Nc1cc(F)c(F)c(-c3cccnc3)c1)CC2`, the growth inhibition was 15% in assay [1] and 90% (active) in assay [4]. In addition, the inhibition in assay [2] was 20%; in assay [3], 3%. Also, the outcome in assay [5], in assay [6], in assay [7] and in assay [8] was inactive.
In the case of `Cc1cc(C)c2nc(N3CCC(C(=O)NCCCN4CCC(N5CCCCC5)CC4)CC3)sc2c1`, the growth inhibition was 34% in assay [1] and 99% (active) in assay [4]. Besides, the inhibition in assay [2] was 99% (active); in assay [3], -5%. For the same compound, the outcome in assay [5], in assay [6], in assay [7] and in assay [8] was inactive.
`Cc1ccc(C)c(NC(=O)NCCNc2ccnc(Nc3ccc(F)cc3)n2)c1`: the growth inhibition in assay [1] is 5%; in assay [4], 97% (active). In addition, the inhibition in assay [2] was 21%; in assay [3] it was 6%. The result in assay [5], in assay [6], in assay [7] and in assay [8] was inactive.
For the compound `Cc1cc(Cl)ccc1N(Cc1ccccc1)c1ccnc(Cl)n1`, the values for the growth inhibition in assay [1] and in assay [4] were 98% (active) and 97% (active), respectively. The inhibition in assay [2] was 16%; in assay [3], 2%. For the same compound, the result in assay [5], in assay [6], in assay [7] and in assay [8] was inactive.
For the compound `Clc1cccc(-c2nc(Nc3ccnc(-c4ccc(CN5CCOCC5)cc4)c3)c3ccccc3n2)c1`, the growth inhibition in assay [1] was 65% (active); in assay [4] it was 100% (active). Further, the inhibition in assay [2] was 8%; in assay [3], -4%. For the same compound, the outcome in assay [5], in assay [6], in assay [7] and in assay [8] was inactive.
`Cc1cc(C(=O)NC2CCN(CC3(c4ccccc4)CCCCC3)CC2)on1`: the growth inhibition was 95% (active) in assay [1] and 97% (active) in assay [4]. In addition, the inhibition in assay [2] and in assay [3] was -3% throughout. For the same compound, the outcome in assay [5], in assay [6], in assay [7] and in assay [8] was inactive.
On to `N#Cc1ccc(-c2ccc(C(=O)NCCCCN3CC=C(c4ccc5c(c4OCC4CC4)CCCC5)CC3)cc2)cc1`, for which the growth inhibition in assay [1] was 83% (active); in assay [4], 100% (active). Also, the figures for the inhibition in assay [2] and in assay [3] were 22% and 4%, respectively. For the same compound, the outcome in assay [5], in assay [6], in assay [7] and in assay [8] was inactive.
